Test results: PubChem BioAssay (EPA / NIEHS)
Values joined by “and” are separate entries in the source; they are usually repeats but may differ in a detail not shown here. Identical values can stand only once. Some compounds were tested as several samples or in several runs, with calls that do not always agree. Active and inactive are the calls of the source. The calls were made as follows: active = hit-call score of the fitted dose curve at least 0.9, where 1 is the maximum; inactive = score below 0.9.

Experiments:
[1] = CEETOX_H295R_OHPREG: CeeTox H295R High-throughput Steroidogenesis Assay for OH-Pregnenolone (OHPREG) (AID 2283434); conditions: actives raise or lower the signal
How it was run: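 H295R cells pre-stimulated 48 h with 10 uM forskolin, then exposed 48 h to chemical in 0.1% DMSO. 17alpha-hydroxypregnenolone in medium quantified by MTBE extraction and HPLC-MS/MS; bidirectional fit versus DMSO, viability checked by MTT.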

[2] = CEETOX_H295R_ESTRADIOL: CeeTox H295R High-throughput Steroidogenesis Assay for Estradiol (AID 2283440); conditions: actives raise or lower the signal;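 also: estradiol secreted into medium quantified by LC-MS/MS after dansyl derivatisation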
How it was run: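 Readout is estradiol in conditioned medium, quantified by reverse-phase HPLC-MS/MS against a 7-point standard curve. Cells: H295R, forskolin-stimulated, then dosed 48 h in 0.1% DMSO; activity fitted in both directions relative to DMSO.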

[3] = CEETOX_H295R_ESTRONE: CeeTox H295R High-throughput Steroidogenesis Assay for Estrone (AID 2283441); conditions: actives raise or lower the signal;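 also: estrone secreted into medium measured by LC-MS/MS after dansyl derivatization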;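 as to AC50: human adrenal H295R cells prestimulated with forskolin for two days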
How it was run: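 H295R cells prestimulated 48 h with 10 uM forskolin, then exposed 48 h to chemicals in 0.1% DMSO final; estrone in medium extracted with MTBE, dansyl-derivatized, quantified by HPLC-MS/MS; bidirectional fitting versus DMSO, viability by MTT.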

[4] = CEETOX_H295R_PROG: CeeTox H295R High-throughput Steroidogenesis Assay for Progesterone (PROG) (AID 2283442); conditions: actives raise or lower the signal;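 as to AC50: human H295R adrenal cells primed with 10 µM forskolin before dosing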
How it was run: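 Measured analyte is progesterone secreted by H295R cells at 48 h of chemical treatment, following 10 uM forskolin priming. Quantitation used HPLC-MS/MS against a 7-point standard curve; cytotoxicity was checked by MTT absorbance.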

[5] = read-out: Tumor necrosis factor receptor superfamily member 6 (Homo sapiens) (UniProt P25445); test: LTEA_HepaRG_FAS: Life Technologies and Expression Analysis (LTEA) Assay for Fas cell surface death receptor (FAS) using HepaRG (AID 2283447); conditions: mRNA level, 48 h; actives raise or lower the signal
How it was run: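 Differentiated HepaRG cells in serum-free induction medium were exposed 48 h to 8 half-log concentrations up to 100 uM in 0.5% DMSO, in duplicate. FAS mRNA was measured by qRT-PCR normalised to ACTB, GAPDH and POLR2A; bidirectional fit versus DMSO.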

[6] = read-out: Fatty acid synthase (Homo sapiens) (UniProt P49327); test: LTEA_HepaRG_FASN: Life Technologies and Expression Analysis (LTEA) Assay for Fatty Acid Synthase (FASN) using HepaRG (AID 2283448); conditions: mRNA level, 48 h; actives raise or lower the signal;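 as to AC50: differentiated human HepaRG liver cells in serum-free induction medium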
How it was run: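 Differentiated HepaRG cells in serum-free induction medium exposed 48 h in duplicate to eight half-log concentrations, top 100 uM, 0.5% DMSO. FASN mRNA by qRT-PCR normalised to ACTB, GAPDH, POLR2A; bidirectional fit versus DMSO.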

[7] = read-out: Cyclin Dependent Kinase Inhibitor 1A (CDKN1A), CDKN1A (gene 1026); test: LTEA_HepaRG_CDKN1A: Life Technologies and Expression Analysis (LTEA) Assay for Cyclin Dependent Kinase Inhibitor 1A (CDKN1A) using HepaRG (AID 2283450); conditions: mRNA level, 48 h; actives raise or lower the signal
How it was run: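 Gain or loss of CDKN1A transcript is scored by bidirectional fitting against 0.5% DMSO vehicle. Human HepaRG cultures receive chemicals for 48 h across an 8-point series peaking at 100 uM; expression comes from qRT-PCR.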

[8] = read-out: catalase (CAT), CAT (gene 847); test: LTEA_HepaRG_CAT: Life Technologies and Expression Analysis (LTEA) Assay for catalase (CAT) using HepaRG (AID 2283452); conditions: mRNA level, 48 h; actives raise or lower the signal
How it was run: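 HepaRG cells in serum-free induction medium, 0.5% DMSO vehicle, exposed 48 h in duplicate over 8 half-log concentrations from 100 uM. CAT mRNA measured by qRT-PCR, normalized to ACTB, GAPDH, POLR2A; bidirectional fit versus DMSO.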

[9] = read-out: flavin-containing dimethylaniline monooxygenases 3 (FMO3), FMO3 (gene 2328); test: LTEA_HepaRG_FMO3: Life Technologies and Expression Analysis (LTEA) Assay for flavin-containing dimethylaniline monooxygenases 3 (FMO3) using HepaRG (AID 2283453); conditions: mRNA level, 48 h; actives raise or lower the signal
How it was run: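 Differentiated HepaRG cells in serum-free induction medium, exposed 48 h in duplicate to 8 half-log concentrations up to 100 uM in 0.5% DMSO. FMO3 mRNA by qRT-PCR, normalized to ACTB, GAPDH, POLR2A; bidirectional fit vs DMSO.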

[10] = read-out: Cytochrome P450 (CYP1A1), CYP1A1 (gene 1543); test: LTEA_HepaRG_CYP1A1: Life Technologies and Expression Analysis (LTEA) Assay for Cytochrome P450 (CYP1A1) using HepaRG (AID 2283454); conditions: mRNA level, 48 h; actives raise or lower the signal
How it was run: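 Using HepaRG cultures with 0.5% DMSO as vehicle, eight-concentration exposures (max 100 uM) lasted 48 h. Transcript levels were measured by TaqMan qRT-PCR and normalized to ACTB, GAPDH and POLR2A.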

[11] = read-out: CFLAR gene, CFLAR (gene 8837); test: LTEA_HepaRG_CFLAR: Life Technologies and Expression Analysis (LTEA) Assay for CFLAR gene using HepaRG (AID 2283455); conditions: mRNA level, 48 h; actives raise or lower the signal
How it was run: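 Differentiated HepaRG cells in serum-free induction medium were exposed 48 h in duplicate to eight half-log concentrations up to 100 uM in 0.5% DMSO; mRNA measured by TaqMan qRT-PCR, normalized to ACTB, GAPDH, POLR2A; bidirectional fitting versus DMSO.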

[12] = read-out: Forkhead box O1 (FOXO1), FOXO1 (gene 2308); test: LTEA_HepaRG_FOXO1: Life Technologies and Expression Analysis (LTEA) Assay for Forkhead box O1 (FOXO1) using HepaRG (AID 2283456); conditions: mRNA level, 48 h; actives raise or lower the signal
How it was run: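 Differentiated HepaRG cells, in serum-free induction medium with 0.5% DMSO, exposed 48 h in duplicate to 8-point half-log series from 100 uM. FOXO1 mRNA measured by TaqMan qRT-PCR, normalized to ACTB, GAPDH, POLR2A; bidirectional fit versus DMSO.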

[13] = CEETOX_H295R_CORTIC: CeeTox H295R High-throughput Steroidogenesis Assay for Corticosterone (CORTIC) (AID 2283437); conditions: actives raise or lower the signal;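 also: corticosterone secreted into medium quantified by mass spectrometry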;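 as to AC50: human H295R adrenal cells prestimulated with forskolin before chemical exposure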
How it was run: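 H295R adrenal cells prestimulated 48 hours with 10 uM forskolin, then exposed 48 hours to chemical in 0.1% DMSO. Corticosterone in medium measured by HPLC-MS/MS after MTBE extraction; MTT viability in the same wells; bidirectional fit versus DMSO.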

[14] = CEETOX_H295R_CORTISOL: CeeTox H295R High-throughput Steroidogenesis Assay for Cortisol (AID 2283438); conditions: actives raise or lower the signal;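 also: cortisol secreted into medium quantified by LC-MS/MS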
How it was run: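 Forskolin-primed H295R cells (10 uM, 48 h) treated 48 h with test chemical in 0.1% DMSO. Cortisol in medium quantified by MTBE extraction and HPLC-MS/MS; bidirectional fit vs DMSO, MTT viability in same wells.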

[15] = CEETOX_H295R_DOC: CeeTox H295R High-throughput Steroidogenesis Assay for DOC (AID 2283439); conditions: actives raise or lower the signal
How it was run: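 H295R cells prestimulated 48 h with 10 uM forskolin, then exposed 48 h to test chemical (0.1% DMSO final). Medium 11-deoxycorticosterone measured by HPLC-MS/MS after MTBE extraction; bidirectional fit vs DMSO, viability checked by MTT in same wells.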

[16] = CEETOX_H295R_ANDR: CeeTox H295R High-throughput Steroidogenesis Assay for Androstenedione (ANDR) (AID 2283436); conditions: actives raise or lower the signal
How it was run: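 H295R cells, following OECD 456 with minor changes, exposed to chemicals for 48 h. Androstenedione in the medium was quantified by HPLC-MS/MS after MTBE extraction. Fitting was bidirectional versus DMSO; chemicals were diluted until MTT viability was ≥70%.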

[17] = CEETOX_H295R_TESTO: CeeTox H295R High-throughput Steroidogenesis Assay for Testosterone (TESTO) (AID 2283457); conditions: actives raise or lower the signal;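 as to AC50: cells exposed to chemicals for 48 h before medium collection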
How it was run: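 Steroidogenesis in H295R cells following OECD 456 with minor changes; 48 h exposure. Medium testosterone by HPLC-MS/MS, DMSO as baseline, with MTT viability run in parallel.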

[18] = read-out: Cyclin D2 (CCND2), CCND2 (gene 894); test: LTEA_HepaRG_CCND2: Life Technologies and Expression Analysis (LTEA) Assay for Cyclin D2 (CCND2) using HepaRG (AID 2283449); conditions: mRNA level, 48 h; actives raise or lower the signal;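 also: CCND2 transcript measured by TaqMan qRT-PCR and normalised to three housekeeping genes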
How it was run: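 Chemicals in 0.5% DMSO, eight half-log concentrations from 100 uM top, were applied in duplicate for 48 h to human HepaRG cells in serum-free induction medium. CCND2 mRNA by TaqMan qRT-PCR, normalised to ACTB/GAPDH/POLR2A; bidirectional fit versus DMSO.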

Sequence of Fatty acid synthase (Homo sapiens) (P49327 whole entry, looked up): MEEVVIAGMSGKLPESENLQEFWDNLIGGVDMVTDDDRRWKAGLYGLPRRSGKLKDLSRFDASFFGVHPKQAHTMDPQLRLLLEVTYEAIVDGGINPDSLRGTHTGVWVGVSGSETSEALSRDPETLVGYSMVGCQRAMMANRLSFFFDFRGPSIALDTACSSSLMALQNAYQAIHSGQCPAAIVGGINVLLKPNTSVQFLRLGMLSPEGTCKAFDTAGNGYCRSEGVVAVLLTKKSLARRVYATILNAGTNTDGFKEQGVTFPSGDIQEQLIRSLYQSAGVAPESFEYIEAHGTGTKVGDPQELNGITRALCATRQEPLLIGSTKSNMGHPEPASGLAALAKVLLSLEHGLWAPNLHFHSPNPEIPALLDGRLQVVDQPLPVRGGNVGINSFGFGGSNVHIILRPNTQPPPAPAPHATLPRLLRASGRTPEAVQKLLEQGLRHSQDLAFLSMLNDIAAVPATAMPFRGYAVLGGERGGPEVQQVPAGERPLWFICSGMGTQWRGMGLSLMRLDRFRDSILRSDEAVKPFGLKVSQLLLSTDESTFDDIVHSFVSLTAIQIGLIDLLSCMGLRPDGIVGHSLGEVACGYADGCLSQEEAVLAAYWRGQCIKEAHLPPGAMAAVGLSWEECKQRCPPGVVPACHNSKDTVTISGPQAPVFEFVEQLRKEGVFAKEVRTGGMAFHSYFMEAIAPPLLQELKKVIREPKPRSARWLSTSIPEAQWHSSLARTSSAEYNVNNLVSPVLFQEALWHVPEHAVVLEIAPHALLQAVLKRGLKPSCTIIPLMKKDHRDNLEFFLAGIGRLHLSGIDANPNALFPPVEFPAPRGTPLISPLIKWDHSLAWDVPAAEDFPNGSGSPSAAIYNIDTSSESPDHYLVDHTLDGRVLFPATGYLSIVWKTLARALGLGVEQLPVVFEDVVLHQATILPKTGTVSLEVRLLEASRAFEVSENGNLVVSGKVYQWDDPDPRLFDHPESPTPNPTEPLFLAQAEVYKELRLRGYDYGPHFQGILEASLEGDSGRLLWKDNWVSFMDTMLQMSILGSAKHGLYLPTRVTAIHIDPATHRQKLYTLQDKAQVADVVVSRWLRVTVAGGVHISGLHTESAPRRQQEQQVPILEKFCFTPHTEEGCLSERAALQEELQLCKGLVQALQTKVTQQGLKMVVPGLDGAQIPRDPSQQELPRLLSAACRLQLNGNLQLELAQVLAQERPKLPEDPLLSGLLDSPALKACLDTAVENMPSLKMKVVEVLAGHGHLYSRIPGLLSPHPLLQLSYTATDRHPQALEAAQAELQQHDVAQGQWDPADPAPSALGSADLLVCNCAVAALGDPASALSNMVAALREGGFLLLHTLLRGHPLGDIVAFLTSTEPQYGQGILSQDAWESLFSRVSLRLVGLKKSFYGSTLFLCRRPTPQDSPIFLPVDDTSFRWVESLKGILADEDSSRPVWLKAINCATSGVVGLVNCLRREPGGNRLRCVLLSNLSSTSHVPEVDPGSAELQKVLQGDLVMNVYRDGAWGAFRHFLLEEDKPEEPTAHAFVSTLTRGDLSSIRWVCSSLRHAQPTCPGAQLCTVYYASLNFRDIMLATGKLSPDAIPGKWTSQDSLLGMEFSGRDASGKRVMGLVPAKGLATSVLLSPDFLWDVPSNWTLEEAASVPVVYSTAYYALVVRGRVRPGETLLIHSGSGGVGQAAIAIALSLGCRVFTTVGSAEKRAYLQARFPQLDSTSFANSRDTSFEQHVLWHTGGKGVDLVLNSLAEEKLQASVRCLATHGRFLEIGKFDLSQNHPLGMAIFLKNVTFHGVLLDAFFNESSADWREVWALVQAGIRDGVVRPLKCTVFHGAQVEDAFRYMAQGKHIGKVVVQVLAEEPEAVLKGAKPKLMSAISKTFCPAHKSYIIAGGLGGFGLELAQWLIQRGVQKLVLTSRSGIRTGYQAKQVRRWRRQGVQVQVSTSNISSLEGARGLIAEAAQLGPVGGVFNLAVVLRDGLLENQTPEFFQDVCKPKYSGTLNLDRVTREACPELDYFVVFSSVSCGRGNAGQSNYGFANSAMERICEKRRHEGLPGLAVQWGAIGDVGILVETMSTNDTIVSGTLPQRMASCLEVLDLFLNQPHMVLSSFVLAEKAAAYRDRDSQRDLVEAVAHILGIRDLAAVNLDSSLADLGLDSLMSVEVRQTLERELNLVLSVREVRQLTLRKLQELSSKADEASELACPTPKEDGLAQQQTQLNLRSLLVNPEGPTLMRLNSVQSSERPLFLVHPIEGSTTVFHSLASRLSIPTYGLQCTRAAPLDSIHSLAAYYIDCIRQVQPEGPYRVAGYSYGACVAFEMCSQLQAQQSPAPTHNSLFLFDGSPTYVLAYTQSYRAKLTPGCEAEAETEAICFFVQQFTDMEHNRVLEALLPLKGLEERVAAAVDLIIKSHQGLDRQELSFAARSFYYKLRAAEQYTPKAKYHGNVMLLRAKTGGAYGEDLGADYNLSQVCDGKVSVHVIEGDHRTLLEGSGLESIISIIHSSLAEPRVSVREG

SMILES: c1ccc2c(c1)Nc1ccccc1S2
- AC50 [1]: 6.86 µM (active) and 2.55 µM (active)
- outcome [1]: inactive
- outcome [2]: inactive
- AC50 [3]: 9.58 µM (active) and 17.3 µM (active) and 12 µM (active)
- AC50 [4]: 2.23 µM (active) and 2.16 µM (active) and 12.2 µM (active)
- outcome [5]: inactive
- AC50 [6]: 50 µM (active)
- outcome [7]: inactive
- outcome [8]: inactive
- outcome [9]: inactive
- AC50 [10]: 86.5 µM (active)
- outcome [11]: inactive
- outcome [12]: inactive

SMILES: CCOP(=S)(NC(C)C)Oc1ccccc1C(=O)OC(C)C (configuration not stated)
- outcome [1]: inactive
- AC50 [13]: 6.94 µM (active)
- outcome [14]: inactive
- outcome [15]: inactive
- outcome [2]: inactive
- outcome [3]: inactive
- AC50 [4]: 6.65 µM (active)

SMILES: N#Cc1c(-c2ccc(Cl)cc2)[nH]c(C(F)(F)F)c1Br
- outcome [1]: inactive
- outcome [16]: inactive
- AC50 [13]: 0.291 µM (active)
- AC50 [14]: 645 nM (active)
- AC50 [15]: 0.253 µM (active)
- outcome [2]: inactive
- outcome [3]: inactive
- outcome [4]: inactive
- outcome [17]: inactive

SMILES: CC(=O)c1ccc(-c2ccccc2)cc1
- outcome [1]: inactive
- AC50 [16]: 50 µM (active)
- AC50 [13]: 18.9 µM (active)
- outcome [14]: inactive
- AC50 [15]: 36.5 µM (active)
- outcome [4]: inactive
- AC50 [17]: 19.1 µM (active)

SMILES: CCC(C)(C)c1ccc(O)cc1
- outcome [1]: inactive
- outcome [13]: inactive
- outcome [14]: inactive
- AC50 [15]: 21.9 µM (active)
- outcome [2]: inactive
- outcome [3]: inactive
- outcome [4]: inactive
- outcome [5]: inactive
- outcome [18]: inactive
- outcome [7]: inactive
- outcome [8]: inactive
- outcome [9]: inactive
- outcome [10]: inactive
- outcome [11]: inactive
- outcome [12]: inactive

SMILES: Cc1ccc(O)cc1C
- outcome [1]: inactive
- outcome [2]: inactive
- outcome [3]: inactive
- outcome [4]: inactive
- outcome [5]: inactive
- outcome [6]: inactive
- outcome [18]: inactive
- outcome [7]: inactive
- outcome [8]: inactive
- outcome [9]: inactive
- outcome [11]: inactive
- outcome [12]: inactive

SMILES: ClC(Cl)=C(c1ccc(Cl)cc1)c1ccccc1Cl
- outcome [1]: inactive
- outcome [16]: inactive
- outcome [13]: inactive
- outcome [14]: inactive
- outcome [15]: inactive
- outcome [2]: inactive
- outcome [3]: inactive
- outcome [4]: inactive
- outcome [17]: inactive
